The source of these data is the OligoGym collection.
Also: reference of the scale not given here.

The target in the first assay is PLXNA3. Nature of the assay: pooled miR-30 sensor sort-seq; sequence = guide strand. The settings on record: shRNA.
Sequence TTGTGTGTCCGAGACAGTGAGC came in with a sensor-assay potency score (higher = more potent) of -0.941.
On the same count and under the same terms, to TAGAACTCTGAGTCTCCCGCGC belongs -0.24.
The same measure, in the same setting: to TTGTTGATGTTGTCCACGGGGG belongs -0.257.
For TAGTAGGTAAAGGAGGAGCGGT, the sensor-assay potency score (higher = more potent) is -1.08.
Still for that read-out and setting: to ATGTCGAACACGAACTGCGGGT belongs -1.37; to TACAAGGACAGCGTGTCTGAGG, -0.523.
Sequence ATCTCGGAGACCATCTTGCTGC gave a sensor-assay potency score (higher = more potent) of -1.06.
The sequence TAGATCTCGGAGACCATCTTGC came in with a sensor-assay potency score (higher = more potent) of -0.165.
On the same count and under the same terms, the figure for TCACACTCGATCTTGGTGGTGA is 0.265; for TTGTAGTCGATCTGCTGACGGA it is -0.986; for TGTCTTGTAGTCGATCTGCTGA it is -0.0226.
Regarding TAGTCTATGAGCAGCAGCTTGT, the sensor-assay potency score (higher = more potent) is -0.951.

Another assay addresses PM20D1. Described as above. The note with it: shRNA.
With TTTCTCGTTGACTCCATGGATG, the sensor-assay potency score (higher = more potent) is -0.946.
On the same count and under the same terms, the figure for TTTCTCTCCATAAACCTGCTTA is 0.0874.
On the same count and under the same terms, to TACATTTGTTAAGTCAAGCCTG belongs 0.298; to TTGGATAGTGAACAGGTGGCTA, -0.715; to TTGAATATGGTGAGTGCCGTGG, -0.197.
Still for that read-out and setting: the figure for TTTATGAATGTATTTTCCGAAC is -1.32.
TTGGACTGAGATTTTCTCGTTG: the sensor-assay potency score (higher = more potent) came to 0.297.
The same measure, in the same setting: to AATACAGTCACCACTGTCCCGC belongs -0.75.
The same measure, in the same setting: the figure for TGACATTGAACTTGACCCCTGC is 0.0724; for TTGGACTGTCTGTCCAGGGTGA it is 0.135; for TTGTCGTCCAGTGTGCCCCGAC it is -0.594.
On the same count and under the same terms, the figure for ATGACATTGAACTTGACCCCTG is -0.759.
